# Experimental data as given in PubChem BioAssay.
# Target: Streptavidin (Streptomyces avidinii) (UniProt P22629)
# Assay: compounds binding control protein streptavidin – biophysical, small-molecule microarray, 635/667 nm fluorescence, artefact control for SMM compound annotation, primary screen (AID 1147);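 further: signal reflects streptavidin binding to arrayed compounds as a control protein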
# Conditions: higher = more signal
# Sequence of Streptavidin (Streptomyces avidinii) (P22629 whole entry, looked up): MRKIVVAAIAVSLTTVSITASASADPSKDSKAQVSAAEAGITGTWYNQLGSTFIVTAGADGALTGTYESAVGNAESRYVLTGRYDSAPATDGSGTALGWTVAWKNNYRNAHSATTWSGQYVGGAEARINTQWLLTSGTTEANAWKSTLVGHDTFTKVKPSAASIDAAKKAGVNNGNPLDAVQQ
row,Compound,composite z-score
1,C=C(COC)/C(=C/C[C@@H](OC(C)=O)c1cccc(OCCO)c1)c1cc(C(=O)OC)ccc1OC,-0.798
2,COCC(=C=CC[C@H](O)c1ccc(OCCO)cc1)C[C@H](O)c1ccccn1,-0.65
3,CCOC(=O)[C@H]1C/C=C/C[C@H](C(=O)OCC)C(=O)O[C@H]2[C@@H](OC)O[C@H](CO)[C@@H](OC(=O)Nc3ccc(Br)cc3)[C@@H]2OC1=O,0.521
4,CCN1C(C)=C(C(=O)OC)[C@@H](c2ccccc2)N2C(=O)[C@@]3(C(=O)OC)O[C@@]12[C@@H]1C(=O)N(c2ccccc2)C(=O)[C@@H]13,0.424
5,CC(C)N1CC=CC23O[C@@H]4/C=C\CCCOC(=O)C4[C@H]2C(=O)N(CCCCCO)[C@@H]3C1=O (stereo not given in full),-1.52
6,C=C(COC)/C(=C/C[C@H](OC(C)=O)c1ccc(OCCO)cc1)c1cnc2ccccc2c1,0.864
7,COCCOC(=O)N1C(=O)[C@@]2(c3cc(C#CCNC(N)=O)ccc31)[C@H](c1ccc(OCCO)cc1)N1[C@H](c3ccccc3)[C@H](c3ccccc3)OC(=O)[C@H]1[C@@H]2C(=O)N1CCCCCCC1,0.34
8,CO[C@H]1COC(=O)[C@@H](OCc2ccccc2)C=C[C@H](C)[C@@H](OC)COC(=O)[C@H](OCc2ccccc2)C=C[C@@H]1C,-0.0864
9,NC(=O)NCC#Cc1ccc2c(c1)[C@]1(C(=O)N2)[C@H](C(=O)N2CCCCCCC2)[C@H]2C(=O)O[C@H](c3ccccc3)[C@H](c3ccccc3)N2[C@@H]1c1ccccc1OCCO,3.38
10,COCCCNC(=O)[C@@]1(Sc2ccc(C)cc2)CC(=O)N(Cc2cc(C(F)(F)F)cc(C(F)(F)F)c2)[C@@H]1c1ccc(CO)cc1I,-0.713
